Most compounds without a hit are left out; they make up all but 1.8% or so of the library.
CIT2 TOR yeast – modulators of CIT2-GFP expression in yeast, primary screen, S. cerevisiae, GFP fusion, multiplex flow cytometry, MLPCN library; 0.065% of 320,000 active; S. cerevisiae CIT2-GFP strain, 3 h; 100 means same as DMSO wells; GFP response vs DMSO, % at 10 µM; AID 2029, 2009;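 active means GFP response relative to DMSO above a set limit, near the screen mean plus 3 SD, cut at about 150% in these data; inconclusive means Fewer than 70 cells measured for a yeast strain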;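 further: ratio of well median GFP fluorescence to mean of DMSO wells on the plate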
AGP1 TOR yeast – modulators of AGP1-GFP expression in yeast TOR pathway, primary screen, cell-based, multiplex flow cytometry, S. cerevisiae, MLPCN library; 3 h; GFP as percent of DMSO wells; GFP response vs DMSO, % at 10 µM; 0.02% of 320,000 active; AID 2066, 2009;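 active means GFP response relative to DMSO above a set limit, near screen average plus 3 SD, cut at about 150% in these data; inconclusive means fewer than 70 cells counted for the yeast strain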;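 further: median GFP channel fluorescence of the gated AGP1 strain per well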
Myeloid diff 2 – induction of myeloid progenitor differentiation, primary screen, cell-based, flow cytometry, MLPCN library | calls only at 10 µM | ER-HoxA9 myeloid progenitors, lysozyme-GFP differentiation | 1% of 360,000 active | AID 624256, 2012;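 active means normalized GFP-positive differentiation at or above the plate's own cutoff, the solvent-only control mean plus 3 SD; inconclusive means no clear call, values can overlap the other calls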;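 further: cells exposed to compound for four days before flow analysis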
LAP4-GFP MLPCN – modulators of LAP4-GFP expression in yeast, primary screen, S. cerevisiae, multiplex flow cytometry, MLPCN library; AID 2023, 2009; 0.34% of 320,000 active; 3 h; median GFP as percent of DMSO wells; GFP response vs DMSO, % at 10 µM;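 active means GFP response vs DMSO above a set limit, about the screen mean plus 3 SD, cut at about 150% in these data; inconclusive means under 70 cell events counted for the yeast strain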
MEP2 TOR yeast – modulators of MEP2-GFP levels in yeast, primary screen, S. cerevisiae, multiplex flow cytometry, MLPCN library. S. cerevisiae MEP2-GFP strain, 3 h; 100% = DMSO control level. GFP response vs DMSO, % at 10 µM. AID 2016, 2009. 0.51% of 330,000 active;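 active means GFP response versus DMSO above a set limit, roughly screen mean plus 3 SD, cut at about 180% in these data; inconclusive means fewer than 70 cells counted for a yeast strain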;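 further: median GFP fluorescence of the barcode-gated MEP2-GFP cells per well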
RPL19A TOR yeast – RPL19A-GFP expression modulators in yeast, primary screen, cell-based, S. cerevisiae, multiplex flow cytometry, MLPCN; percent response vs DMSO, % at 10 µM; 0.3% of 330,000 active; S. cerevisiae RPL19A-GFP strain, 3 h; hits give low values;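 active means percent response vs DMSO below 50%; inconclusive means fewer than 70 events counted for the yeast strain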;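 further: median channel GFP fluorescence of the barcoded RPL19A-GFP strain; lower means less RPL19A-GFP as with rapamycin TOR inhibition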
Large screens that a line does not name were inactive; [ ] = dose if it differs, or a comment.

COc1ccc(-n2nc(C(=O)NCC(=O)N3CCCC3)c3ccccc3c2=O)cc1Cl	CIT2 TOR yeast inconclusive, AGP1 TOR yeast inconclusive, MEP2 TOR yeast 270[may fluoresce violet]
Cc1cc(NC(=O)COC(=O)c2oc3c(Cl)cccc3c2C)no1	none
CCOC(=O)c1c(C)[nH]c(C)c1C(=O)COC(=O)c1cc2ccccc2cc1O	CIT2 TOR yeast 154
COc1ccccc1CNC(=O)C1CCN(S(=O)(=O)c2ccc(-n3cnnn3)cc2)CC1	CIT2 TOR yeast inconclusive, AGP1 TOR yeast inconclusive, MEP2 TOR yeast 609[may fluoresce violet]
Cc1c(C(=O)N2c3ccccc3CC2C)oc2ccccc12 (configuration not stated)	none
CCCCn1c(N)c(N(CCOC)C(=O)CSc2n[nH]c(-c3ccc(OC)cc3)n2)c(=O)[nH]c1=O	none
O=C(N/N=C/c1ccc([N+](=O)[O-])s1)c1ccccc1	none
CCOC(=O)c1ccc(N2CCOCC2)c(NS(=O)(=O)c2ccc(F)cc2)c1	CIT2 TOR yeast 167.5[may fluoresce green]
CCCCN(C(=O)CSc1nnc2ccccn12)c1c(N)n(Cc2ccccc2)c(=O)[nH]c1=O	Myeloid diff 2 active
CC(=O)Oc1ccc(C(=O)[C@H]2[C@H]3C(=O)N(c4ccc(C)cc4)C(=O)[C@H]3[C@@H]3C=CC=NN32)cc1	Myeloid diff 2 active
O=C(COc1cccnc1[N+](=O)[O-])N1N=C(c2ccc(Cl)cc2)CC1c1ccco1 (configuration not stated)	Myeloid diff 2 active
COc1ccccc1CNC(=O)C1CCC(CNC(=O)[C@@H]2Cc3ccccc3CN2)CC1 (some centres not stated)	none
C=CCn1c(=N)c(C(=O)NCCCOC)cc2c(=O)n3cccc(C)c3nc21	CIT2 TOR yeast inconclusive, RPL19A TOR yeast 34[may fluoresce violet] (no result: AGP1 TOR yeast)
COC(=O)[C@H]1[C@H](CCc2ccccc2)NC(=O)N(Cc2ccccc2)[C@@H]1C	none
CCC(C)(C)n1nnnc1C(c1ccc(O)c(OC)c1)N1CCc2ccccc2C1 (configuration not stated)	CIT2 TOR yeast 152
COc1cc(C2C(C(=O)C(C)(C)C)=C(O)C(=O)N2Cc2ccccc2)ccc1O (configuration not stated)	none
CC(=O)C(Cc1ccc(Cl)nc1)(Cc1ccc(Cl)nc1)C(C)=O	Myeloid diff 2 active
O=C1c2cccc([N+](=O)[O-])c2C(=O)N1CCO	Myeloid diff 2 active
CC(C)OC(=O)c1cc(NC(=S)Nc2ccc([N+](=O)[O-])cc2)cc(C(=O)OC(C)C)c1	CIT2 TOR yeast inconclusive, MEP2 TOR yeast 261.4[may fluoresce violet]
COc1ccc(Br)c(-c2nnc(CS(=O)(=O)c3ccccc3)o2)c1	none
CC(=O)Nc1ccc(OC(=O)C(CCS(C)(=O)=O)N2C(=O)c3ccccc3C2=O)cc1 (configuration not stated)	none (no result: LAP4-GFP MLPCN)
O=C(C1CC1)N1CCc2cc(Br)cc(S(=O)(=O)NCCN3CCOCC3)c21	none
CC(C)(C)c1ccc(C(=O)Nc2nnc(Cc3c[nH]c4ccccc34)s2)cc1	none
CCC1CCCCN1CCN1C(=O)C2C(C(=O)Nc3ccc(OC)cc3)C3C=CC2(O3)C1C(=O)NC1CCCCC1 (configuration not stated)	Myeloid diff 2 inconclusive
Clc1ccc(CSc2ccc(-c3ccccn3)nn2)cc1	none
CC1CCCC(NC(=O)COC(=O)c2n[nH]c3ccccc23)C1C (configuration not stated)	none
Cc1nc(Nc2ccc(S(N)(=O)=O)cc2)oc1C	none
CCC(=O)N1CCc2cc(Br)cc(S(=O)(=O)N3CCC(C(=O)NC(C)(C)C)CC3)c21	none
COc1ccc(-c2nnc(SCC(=O)Nc3ccc(C(=O)O)cc3)n2-c2ccc(Cl)cc2)cc1	CIT2 TOR yeast inconclusive, MEP2 TOR yeast 643[may fluoresce violet], RPL19A TOR yeast 39[may fluoresce violet]
CCNC(=O)c1cc2c(=O)n3cccc(C)c3nc2n(CCc2ccccc2)c1=N	none
Cc1ccc(NC(=O)c2nnn(CC(=O)Nc3ccccc3)c2N)cc1C	Myeloid diff 2 active (no result: AGP1 TOR yeast)
O=C(CCn1cccc1)Nc1cc(F)ccc1F	none
CC(C)(O)CC[C@@H](O)[C@](C)(O)[C@H]1CC[C@@]2(O)C3=CC(=O)[C@@H]4C[C@@H](O)[C@@H](O)C[C@]4(C)C3CC[C@]12C (some centres not stated)	none
CCN(CC)S(=O)(=O)c1cccc(C(=O)NCC(c2ccccc2)N(C)C)c1 (configuration not stated)	LAP4-GFP MLPCN 203.5
O=C(Cc1ccc(-c2ccccc2)cc1)Nc1ccccc1	CIT2 TOR yeast inconclusive, MEP2 TOR yeast 325.7[may fluoresce violet]
COc1ccccc1CCC(=O)Nc1ccc(OC)c(S(=O)(=O)N2CCOCC2)c1	none
O=C(N/N=C/c1c[nH]c2ccccc12)c1ccc(O)c(O)c1	none
CCSc1nnc(NC(=O)c2c(C)noc2C)s1	none
Cc1cccc(NC(=O)Cc2ccc(-c3ccccc3)cc2)n1	none
C[C@]12C(=O)N(c3ccccc3)C(=O)N1[C@H]1c3ccccc3OC[C@@H]1[C@H]2c1ccccc1	none
Cc1ccc(C2=N/C(=C/N3CCOCC3)C(=O)O2)cc1	none (no result: AGP1 TOR yeast)
Cc1ccc(Nc2nc(N)nc(CN3CCN(Cc4ccc5c(c4)OCO5)CC3)n2)cc1C	none (no result: CIT2 TOR yeast, AGP1 TOR yeast, LAP4-GFP MLPCN, MEP2 TOR yeast, RPL19A TOR yeast)
NC(=O)c1ccc(N=Nc2c(-c3ccccc3)[nH]n(-c3ccccc3)c2=O)cc1	none (no result: Myeloid diff 2)
CCOC(=O)Nc1c2ccccc2nc2ccccc12	CIT2 TOR yeast inconclusive, MEP2 TOR yeast 206.9[may fluoresce violet]
COC(=O)c1ccc(CSc2ncn[nH]2)o1	none
COC(C[C@@H](O)CC(=O)[C@@H](C)OCc1ccccc1)OC	none (no result: CIT2 TOR yeast, AGP1 TOR yeast, LAP4-GFP MLPCN, MEP2 TOR yeast, RPL19A TOR yeast)
CCC(=O)NC(c1cc(Cl)c2ccccc2c1O)C(C)C (configuration not stated)	Myeloid diff 2 active
O=[N+]([O-])c1cc2cccnc2c2ncccc12	none
O=C(Nc1ccccc1SC(=O)c1ccccc1)c1ccccc1	none (no result: CIT2 TOR yeast, AGP1 TOR yeast, LAP4-GFP MLPCN, MEP2 TOR yeast, RPL19A TOR yeast)
COCCn1c(SCC(=O)Nc2ccccc2)nnc1-c1ccoc1C	CIT2 TOR yeast inconclusive, AGP1 TOR yeast inconclusive, MEP2 TOR yeast 234.2[may fluoresce violet]
Cn1c(=O)c2c(ncn2CC(=O)Nc2nc(-c3ccccc3Cl)cs2)n(C)c1=O	CIT2 TOR yeast inconclusive, AGP1 TOR yeast inconclusive, MEP2 TOR yeast 210[may fluoresce violet], RPL19A TOR yeast 13[may fluoresce violet]
CCN(C(=O)CSc1n[nH]c(-c2ccc(OC)cc2)n1)c1c(N)n(Cc2ccccc2)c(=O)[nH]c1=O	Myeloid diff 2 active (no result: CIT2 TOR yeast, AGP1 TOR yeast, LAP4-GFP MLPCN, MEP2 TOR yeast, RPL19A TOR yeast)
Cc1ccc(N2CCN(C(=O)NC3CCCCC3)CC2C)cc1 (configuration not stated)	none
Cc1nn(-c2ccccc2)c(Cl)c1/C=N/NC(=O)c1cccc(S(=O)(=O)N2CCCC2)c1	none
CCC(C)[C@H](NC(=O)N1CC(=O)Nc2ccccc21)C(=O)N[C@@H](C(=O)O)c1ccccc1 (some centres not stated)	CIT2 TOR yeast inconclusive, AGP1 TOR yeast inconclusive, RPL19A TOR yeast 24.5[may fluoresce violet]

Compound activity deposited in PubChem by NMMLSC.
